From PubChem BioAssay AID504546 (Broad Institute, 2011)
Inconclusive results are not listed. The source made the active and inactive calls.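 How the source made its calls: active means every repeat run fits a falling-signal curve with half-maximal potency within ten times top tested dose; inconclusive means runs disagree, or flat moderate drop, or poor fit; inactive means every run inactive, including signal moving upward.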

assay: ADP-Glo luciferase signal interference – biochemical, luminescence, cherry-picked samples, set 2, artefact control for CDK5 inhibitor project, dose response (AID 504546); conditions: ADP-Glo detection reagent counter screen, 5 uM ADP; series mostly up to 30 µM; activity change, negative = inhibition: at the top concentration;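 further: 0% = DMSO wells and -100% = wells lacking ADP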

SMILES	activity change, negative = inhibition
CC(C)n1cnc2c(NCc3ccccc3)nc(NCc3ccccc3)nc21	20.6% (inactive)
O=c1c(O)c(-c2ccc(O)c(O)c2)oc2cc(O)ccc12	15.9% (inactive)
CC(=O)[C@H]1CC[C@H]2[C@@H]3CC=C4C[C@@H](OS(=O)(=O)O)CC[C@]4(C)[C@H]3CC[C@]12C	-2.09% (inactive)
Cc1nn(-c2ccc(Cl)cn2)c2c1C(=O)CC(C)(C)C2Br (stereo not given)	1.63% (inactive)
C=CC(=O)Nc1ccc(Nc2nc(NC3CCC(N(C)C)CC3)nc3c2ncn3C(C)C)cc1 (stereo not given)	7.33% (inactive)
CC(C)(C)N=Cc1c(O)ccc2oc3c(c12)CCCC3	2.31% (inactive)
O=[N+]([O-])c1ccc2c(c1)/C(=N\O)c1ccccc1-2	-10.3% (inactive)
O=C(O)c1ccc(N/N=C/c2ccc(C(F)(F)F)cc2)cc1	-9.49% (inactive)
Oc1ccc(C=NNc2ccccn2)c(O)c1	-9.83% (inactive)
O=C(NNC(=O)c1ccco1)c1ccccc1	4.63% (inactive)
COc1cccc(C(=O)N2CCN(c3ccccn3)CC2)c1	15.6% (inactive)
COc1ccc(Nc2nccc(-c3ccc([N+](=O)[O-])cc3)n2)cc1	-11.6% (inactive)
COc1ccc(Nc2nc(N)c([N+](=O)[O-])c(N3CCCC3)n2)cc1	-1.93% (inactive)
O=c1c(O)cccc2cc(O)c(O)c(O)c12	0.618% (inactive)
Nc1ncnc2c1ncn2C1OC(CO)C(O)C1O (stereo not given)	12.3% (inactive)
OCCCNc1nccc(-c2cc(Nc3cccc(Cl)c3)ncn2)n1	5.63% (inactive)
O=C(O)c1ccc(/C=N\Nc2ccccn2)cc1	-6.4% (inactive)
CC(C)C[C@H](CO)Nc1nc(Nc2cccc(Cl)c2)c2ncn(C(C)C)c2n1	-0.074% (inactive)

SMILES	activity change, negative = inhibition
COc1cc(OC)cc(C(=O)N2CCN(c3ccccn3)CC2)c1	1.89% (inactive)
COc1ccc(Nc2nc(N)c(C(=O)c3ccc(OC)cc3)s2)cc1	-7.71% (inactive)
Cc1[nH][nH]c(=O)c1C(c1ccccc1[N+](=O)[O-])C(C#N)C#N (stereo not given)	-5.72% (inactive)
NC(=O)N/N=C/c1c(O)ccc2oc3c(c12)CCCC3	-5.29% (inactive)
CCCn1c(NC(=O)c2cccc(S(=O)(=O)N3CCCC3)c2)nc2ccccc21	13.4% (inactive)
Cc1ccc2nc(Cl)c(C#N)cc2c1	10.7% (inactive)
Cc1nc(Nc2ccccc2)sc1C(=O)c1ccccc1	1.1% (inactive)
COc1ccccc1C(=O)N1CCN(c2ccccn2)CC1	-2.56% (inactive)
NC1=NC(=O)/C(=C/c2ccc(-c3ccc(S(N)(=O)=O)cc3)o2)S1	13.8% (inactive)
CC(C)n1cnc2c(N(C)c3cccc(Cl)c3)nc(N(CCO)CCO)nc21	12.7% (inactive)
Nc1nc(Nc2ccccc2)sc1C(=O)c1ccccc1	17.3% (inactive)
O=C(Cc1ccc(O)cc1)NCCNC(=S)NCc1ccccc1	19.9% (inactive)
CCOc1cc(C(=O)N2CCN(c3ccccn3)CC2)cc(OCC)c1OCC	5.42% (inactive)
CC(C)[C@H](CO)Nc1nc(NCc2ccc(S(N)(=O)=O)cc2)c2ncn(C(C)C)c2n1	0.978% (inactive)
CC[C@H](CO)Nc1nc(Nc2cccc(Cl)c2)c2ncn(C(C)C)c2n1	15.9% (inactive)
COc1ccc(C(=O)c2sc(Nc3ccccc3F)nc2N)cc1	-6.41% (inactive)
FC(F)(F)c1ccc(N/N=C/c2cccnc2)nc1	18.8% (inactive)
